Experimental data from PubChem BioAssay AID588342 (National Center for Advancing Translational Sciences (NCATS), 2011).
Out of some 360,000 compounds screened, about 25,000 (6.9%) were called active. Entries that show only a call come without a potency. Inconclusive results (about 9%) are left out. The call rests on the fitted dose curve; in most records, active means well fitted inhibition curve with a large enough effect; inconclusive means small, poorly fitted or top-dose-only effect; inactive means flat fitted curve, though single readings scatter. Only a selection was taken, and actives are over-represented in it overall.

The compounds below were run against Luciferin 4-monooxygenase (Photinus pyralis) (UniProt P08659) (assay: qHTS profiling assay for firefly luciferase inhibitor/activator using purifed enzyme and Km concentrations of substrates (counterscreen for miR-21 project)). Conditions: purified FLuc, luminescence inhibition; series mostly up to 57.5 µM.
Luciferin 4-monooxygenase (Photinus pyralis), sequence (P08659 whole entry, looked up): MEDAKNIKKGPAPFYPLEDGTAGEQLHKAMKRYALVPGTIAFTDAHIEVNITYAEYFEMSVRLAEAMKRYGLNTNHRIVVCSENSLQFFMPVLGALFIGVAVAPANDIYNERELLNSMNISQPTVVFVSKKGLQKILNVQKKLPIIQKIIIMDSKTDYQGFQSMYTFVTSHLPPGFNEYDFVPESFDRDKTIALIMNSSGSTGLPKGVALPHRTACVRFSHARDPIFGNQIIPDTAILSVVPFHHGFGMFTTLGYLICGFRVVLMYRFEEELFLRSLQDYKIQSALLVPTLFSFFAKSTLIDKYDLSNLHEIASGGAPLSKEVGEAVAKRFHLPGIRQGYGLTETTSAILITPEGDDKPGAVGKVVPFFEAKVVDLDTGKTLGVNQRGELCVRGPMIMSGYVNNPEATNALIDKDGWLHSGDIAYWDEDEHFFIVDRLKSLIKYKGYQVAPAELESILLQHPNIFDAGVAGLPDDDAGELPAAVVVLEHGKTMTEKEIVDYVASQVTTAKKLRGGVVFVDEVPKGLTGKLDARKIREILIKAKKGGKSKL
How it was run: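 Purified P. pyralis luciferase (10nM final) with 10uM D-luciferin and 10uM ATP (Km levels) in 50mM Tris acetate pH 7.5, 10mM Mg acetate, 0.01% Tween-20, 0.05% BSA; qHTS 6-point titration, ~60 µM downward; luminescence read.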
Further: nearly all actives have a fitted effect of over 55% in size.
Potency means the concentration at half of the fitted maximal effect.

Structure (SMILES) | Potency
Cc1cccc(NC(=O)CSc2nnc(-c3ccco3)o2)c1 | inactive
O=C(C1CCC1)N1CCN(S(=O)(=O)c2ccc([N+](=O)[O-])cc2)CC1 | inactive
O=C(O[C@@H]1[C@H](Cc2ccccc2)NS(=O)(=O)[C@H]2C[C@@H]3C=C[C@]12O3)c1ccccc1Br | inactive
O=C(COc1ccccc1)Nc1nonc1NC(=O)COc1ccccc1 | 7.57 µM (active)
O=C(CSc1nnc(-c2ccncc2)n1-c1ccccc1)Nc1ccc(Cl)c(Cl)c1 | inactive
COc1cccc(/C=C2/SC(=S)N(CC(=O)NC3C=CS(=O)(=O)C3)C2=O)c1 (configuration not stated) | 6.75 µM (active)
COc1cc(Cl)ccc1Nc1ncc(C(=O)N2CCN(c3ccccc3OC)CC2)c2ccccc12 | inactive
O=c1cc(COc2cccc(C(F)(F)F)c2)nc2sc3c(n12)CCCC3 | inactive
Cc1cccc(NC(=O)Nc2ccc3c(c2)OCO3)n1 | 2.69 µM (active)
Cc1ccc(C)c(NC2=NCC(=O)N2c2ccc3c(c2)OCCO3)c1 | inactive
Cc1nc(-c2ccccc2)sc1-c1nnc(C2CC2)o1 | 15.1 µM (active)
C=CCNC(=O)c1csc(-c2ccccc2)n1 | inactive
Cn1c(CC(=O)NNC(=O)c2ccccc2F)nc2ccccc21 | inactive
O=S(=O)(Nc1ccc2nc(-c3ccco3)[nH]c2c1)c1ccccc1 | 12 µM (active)
O=C(Nc1cccc(S(=O)(=O)Nc2ccc(Cl)cc2)c1)c1ccc2c(c1)OCCO2 | 16.9 µM (active)
CC(=O)Oc1ccccc1C1=NN(C(C)=O)C(c2ccccc2)C1 (configuration not stated) | inactive
Cc1ccc(C)c(Cn2c(C(=O)O)c(CNCc3cccs3)c3ccccc32)c1 | inactive
Cc1ccc(CN2C(=O)SC(Nc3ccccc3)C2=O)cc1 (configuration not stated) | inactive
COc1cccc2c(N/N=C/c3ccco3)cc(C)nc12 | inactive
COc1ccccc1NC(=O)C1=C(C)Nc2ncnn2C1c1sccc1C (configuration not stated) | inactive
Cc1cc(-c2ccccc2)n2nc(C)c(-c3ccccc3)c2n1 | 16.9 µM (active)
COc1ccc(CCNC(=O)COC(=O)c2cc(=O)c3ccccc3o2)cc1 | inactive
CNS(=O)(=O)c1ccc(C(=O)NCC(=O)NCCc2ccc3c(c2)OCCO3)cc1 | inactive
CN(c1ccc2nc3ccccc3c(=O)n2n1)C1CCCCC1 | 0.169 µM (active)
Cc1ccc(Cn2c(=O)n(Cc3nc(-c4ccccc4)no3)c(=O)c3cc4c(cc32)OCO4)cc1 | inactive
CC(OC(=O)/C=C/c1ccccc1)C(=O)Nc1ccc(C(N)=O)cc1 (configuration not stated) | inactive

Structure (SMILES) | Potency
COc1cc(OC)cc(C(=O)NCCc2csc3nc(-c4ccccc4F)nn23)c1 | inactive
CC(C)c1nc2oc3c(N4CCN(C)CC4)ncnc3c2c2c1CCC2 | inactive
CCc1ccc(S(=O)(=O)Nc2cc3c(C(=O)OCc4ccccc4)c(C)oc3c3ccccc23)cc1 | inactive
COC(=O)CNS(=O)(=O)c1ccc(Cc2ccc(S(=O)(=O)NCC(=O)OC)cc2)cc1 | 3.79 µM (active)
CCOC(=O)c1ccc(Nc2cc(C)nc3nc(C)nn23)cc1 | inactive
CC(=O)Nc1ccc(NC(=O)COc2ncnc3ccccc23)cc1 | inactive
Cc1cc(C)n2nc(CNS(=O)(=O)c3c(F)c(F)c(F)c(F)c3F)nc2n1 | inactive
O=C(NNC(=S)NC(=O)c1cn(-c2ccccc2)nc1-c1ccccc1)c1ccncc1 | 13.5 µM (active)
CC1=Nc2cc(C(=O)NCc3ccc(C)cc3)ccc2Sc2ccc(Cl)cc21 | inactive
CCN(Cc1ccccc1)C(=O)c1cn(-c2cccc(OC)c2)c(=O)c2ccccc12 | inactive
C=CC[n+]1c(-c2ccc(C)cc2)csc1NNC(=O)Nc1ccccc1 | 19 µM (active)
COc1ccc(C/C(C)=N/NC(=O)c2cc(C)oc2C)cc1 | inactive
Cc1ccc2nc(SCC(=O)NC3CCCC3)[nH]c2c1 | inactive
COc1ccc(COCC(O)CN2CCC(C(N)=O)CC2)cc1 (configuration not stated) | inactive
O=C(NCc1ccncc1)C1CCN(C(=O)c2cccc(Cl)c2)CC1 | inactive
COc1cccc(N=C2SC(C(=O)Nc3cccc(Cl)c3)CC(=O)N2C)c1 (configuration not stated) | inactive
Cc1cc2nc3c(=O)n(Cc4ccccc4)c(=O)[nH]c3nc2cc1N | inactive
O=C(CCc1ccccc1F)N1CCN(c2ccccc2)CC1 | inactive
COc1ccc(CNC(=O)CNC(=O)c2sc3ccccc3c2Cl)cc1OC | inactive
Cc1ccc(/C=N/NC(=O)C2=NNC(c3ccccc3)(c3ccccc3)C2)c(O)c1 | inactive
O=C(/C=C/c1ccco1)NC(=S)N1CCCCC1 | inactive
CCOCCCNC(=O)c1c(NC(=O)Cc2coc3c(C)c(C)ccc23)sc2c1CCC2 | inactive
COc1ccc(-n2nnnc2-c2nc3ccccc3s2)cc1 | 0.601 µM (active)
CSCCNCc1cn(-c2ccc(F)cc2F)nc1-c1ccccc1C | inactive
O=C1N/C(=C/c2cccs2)C(=O)N1Cc1ccc(F)cc1 | inactive
Cc1ccc(OCC(=O)OCc2cc(=O)n3nc(C4CC4)sc3n2)cc1C | inactive

Structure (SMILES) | Potency
O=C(CSCc1ccc(Cl)cc1)N1CCCCC1 | 16.9 µM (active)
COc1ccc(OCC(=O)Nc2ccc(NC(=O)c3ccco3)c(C)c2)cc1 | inactive
N#Cc1c(NC(=O)C2CC(Cl)=CCC2C(=O)O)sc2c1CCCCC2 (configuration not stated) | inactive
Cc1nccn1CC(=O)N/N=C/c1ccc(O)c(O)c1 | inactive
Cc1ccc2c(=O)c(C(=O)c3ccc(F)cc3)cn(CC(=O)NC3CCCCC3)c2n1 | inactive
CN(C(=O)C1CCOC1)c1nnc(-c2cccnc2)s1 (configuration not stated) | inactive
O=C(CSCc1cnn(-c2ccccc2)c1-n1cccc1)NCc1ccc(Cl)cc1 | inactive
C/C=C/C=C/C(=O)O | inactive
Cc1ccc(C)c(Cn2c(CCCNC(=O)C3CCCCC3)nc3ccccc32)c1 | inactive
Cc1ccc(C)c(Nc2nnc(-c3ccc(C)c(S(=O)(=O)N4CCCCC4)c3)c3ccccc23)c1 | inactive
Cc1ccc(NC(=O)Cn2nnc3sc4c(c3c2=O)CCC(C)C4)cc1 (configuration not stated) | inactive
Cc1nn(CC(=O)N2CCN(c3cccc(C(F)(F)F)c3)CC2)c(=O)c2cc3sccc3n12 | inactive
COc1ccccc1CC(=O)Nc1ccc(F)cc1F | inactive
COc1ccc(Cn2ccnc2SCC(=O)Nc2ccc3c(c2)OCO3)cc1 | inactive
Cc1ccc(C(=O)Cn2cccn2)cc1 | inactive
C=CCC(NC(=O)Cc1ccccc1)C(=O)NCCC (configuration not stated) | inactive
Cc1ccc(-n2c(SCC(=O)NCc3ccc4c(c3)OCO4)nnc2-c2cccnc2)c(C)c1 | inactive
CC(C)(C)Nc1nc(-c2ccccn2)nc2ccccc12 | inactive
COC(=O)NNC(=O)C1CCC(C)CC1 (configuration not stated) | inactive
COc1cccc(CNc2nccn(-c3ccc(OC)c(OC)c3)c2=O)c1 | inactive
CCc1ccc(CNC(=O)c2cc3cc4ccc(OC)cc4nc3o2)cc1 | inactive
CCOc1ccc2nc(N3CCC(C(=O)Nc4cc(C)ccc4C)CC3)sc2c1 | inactive
O=C(NCC1CCCO1)c1cc2c(s1)CCCC2 (configuration not stated) | 12 µM (active)
CCc1nnc(NC(=O)C2CCN(C(=O)c3ccccc3C)CC2)s1 | inactive
Cc1cccc(N2C(=O)c3ccc(C(=O)Nc4cccc(C(=O)O)c4)cc3C2=O)c1 | 1.51 µM (active)
Cc1ccc(N(CC(=O)NCc2ccc(Cl)cc2)S(=O)(=O)N(C)C)cc1 | inactive

Structure (SMILES) | Potency
COc1ccccc1C1=Nc2cccc3cccc(c23)N1 | 16.9 µM (active)
Cc1ccc2c(c1)C(O)(CC(=O)c1cccnc1)C(=O)N2 (configuration not stated) | inactive
Cc1ccc2oc3c(c(=O)c2c1)C(c1ccc([N+](=O)[O-])cc1)N(CCCN1CCOCC1)C3=O (configuration not stated) | inactive
COc1ccc(-c2csc(-c3cccs3)n2)cc1OC | 23.9 µM (active)
CC(=O)Nc1ccc(S(=O)(=O)NC2(C(F)(F)F)C(=O)NC(C)=C2C#N)cc1 (configuration not stated) | inactive
COc1ccccc1CNC(=O)Cn1nc(C)c2nn(-c3ccc(Cl)cc3)c(C)c2c1=O | inactive
COc1cccc(C2C(C(=O)Nc3ccc(C)cc3C)=C(C)Nc3c(C(=O)Nc4ccccc4)cnn32)c1 (configuration not stated) | inactive
CC(C)NS(=O)(=O)c1ccc(NC(=O)c2cccnc2)cc1 | inactive
Cc1cc(C(F)(F)F)n2ncc(-c3ccccc3)c2n1 | inactive
Cc1cccc2c1-c1sc(C(=O)Nc3ccc(F)cc3F)cc1CO2 | inactive
c1ccc(CN=C2Nc3ccccc3CS2)nc1 | 12 µM (active)
O=C(Nc1ccc(S(=O)(=O)Nc2nccs2)cc1)c1cc(-c2ccncc2)nc2ccccc12 | inactive
COc1ccc(Cc2nc3ccc(C(=O)NCc4ccccc4C)cc3o2)cc1 | inactive
CN(C(=O)COc1ncnc2c1cnn2-c1ccccc1)C1CCCCC1 | inactive
Cc1c(Br)c([N+](=O)[O-])nn1CC(=O)N1CCN(Cc2ccccc2)CC1 | 13.5 µM (active)
CCN(c1cccc(C)c1)S(=O)(=O)c1ccc(-c2coc(C)n2)cc1 | inactive
CN(C(=O)COc1nnc(-c2cccs2)c(-c2cccs2)n1)c1ccccc1 | inactive
COc1ccc(CNC(=O)Cn2nnc(-c3ccc(S(C)(=O)=O)cc3)n2)cc1 | inactive
COc1ccc(-c2noc(-c3ccc(C)cc3)n2)cc1 | 1.51 µM (active)
CN1CCN(C2(CNC(=O)COc3ccc(C(C)(C)C)cc3)CCCCC2)CC1 | inactive
Cc1ccccc1NC(=O)NCc1ccco1 | inactive
CN(c1ccccc1)S(=O)(=O)c1ccc(C(=O)NCCc2ccccc2)cc1 | inactive
Cc1cc(C)cc(OC(C)C(=O)Nc2nc3c(s2)CCCC3)c1 (configuration not stated) | inactive
Cc1ccccc1CN1CCC(CNC(=O)c2c(C)oc3ncnc(N4CCCCC4)c23)CC1 | inactive
